The source made the active and inactive calls. Entries that show only a call come without a potency. The call rests on the fitted dose curve; in most records, active means well fitted activation curve with a large enough effect; inconclusive means small, poorly fitted or top-dose-only effect, or effect the other way; inactive means flat fitted curve, though single readings scatter.
Experiment: Cellular Toxicity (caspase-3) Renal Proximal Tubule (AID 667);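 further: cells exposed to compound for 16 hours at 37 °C before detection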
Conditions: renal proximal tubule cells, primary cells freshly taken from rat; Potency: caspase-3 activation; series mostly up to 91.7 µM
Text: NIH Chemical Genomics Center [NCGC]
NIH Molecular Libraries Screening Centers Network [MLSCN]
National Institutes of Environmental Health Sciences [NIEHS]
National Toxicology Program [NTP]
We have developed a 1536-well cell-based assay for quantitative high throughput screening (qHTS) against a number of cell lines to determine in vitro caspase 3/7 activity of small molecules. This particular assay uses the primary kidney proximal tubule cells freshly isolated from rat.
NCGC Assay Protocol Summary:
The Caspase-Glo 3/7 assay (Promega) is a homogeneous method to measure caspase-3 and caspase-7 activities in cultured cells. The quantitation of caspase 3/7 activity is based on the cleavage of a peptide-aminoluciferin substrate. After caspase cleaves the substrate the free aminoluciferin is liberated and serves as the substrate of luciferase, which generates the light. The luminescent signal is proportional to the amount of caspase 3/7 activity present.
Using the Caspase-Glo 3/7 assay, the amount of caspase 3/7 activity was measured in the rat kidney proximal tubule cells with complete culture medium following compound treatment for 16 hours. The assay was performed in opaque white 1536-well plates. In the screen, staurosporine and doxorubicin were used as positive controls. Library compounds were measured for their ability to cause the activation of caspase 3/7 in the cell line, as reflected by an increase in luminescence signal, in a concentration-dependent manner. Data were normalized to the controls for basal activity (DMSO only) and 100% stimulation (10 uM staurosporine). AC50 values were determined from concentration-response data modeled with the standard Hill equation.
qHTS protocol for caspase 3/7 assay in rat kidney proximal tubule cells
[Step] [Parameter] [Value] [Description]
1. Reagent; 5 uL; 1000 rat kidney proximal tubule cells/well
2. Time; 5 hr; 37 °C incubation
4. Controls; 23 nL; doxorubicin 7 pM to 100 uM & staurosporine 1.4 pM to 20 uM
5. Time; 16 hr; 37 °C incubation
6. Reagent; 5 uL; Caspase-Glo 3/7 reagent
7. Time; 1 hr; Room Temperature
8. Detection; Luminescence; Viewlux plate reader
Keywords: caspase 3/7, apoptosis, rat kidney proximal tubule cells, luminescence, NTPHTS, NTPHTS_NCGC, NIEHS, EPA, DSSTox, MLSMR, MLSCN, NIH Roadmap, qHTS, NCGC
Potency means the concentration at half of the fitted maximal effect.

**Q.** For `NNC(=O)c1ccncc1`, which Potency is on record?
**A.** inactive

**Q.** Which Potency does the source give for `Cc1noc(NS(=O)(=O)c2ccc(N)cc2)c1C` here?
**A.** inactive

**Q.** Which Potency does the source give for `COc1ccc2cc3[n+](cc2c1OC)CCc1cc2c(cc1-3)OCO2` here?
**A.** inactive

**Q.** Which Potency does the source give for `Cc1nnc(NS(=O)(=O)c2ccc(N)cc2)s1` here?
**A.** inactive

**Q.** With `CCc1cc(C(N)=S)ccn1` as the compound, how does the Potency read?
**A.** inactive

**Q.** For `CN(C)c1ccc(C(=C2C=CC(=[N+](C)C)C=C2)c2ccc(N(C)C)cc2)cc1`, which Potency is on record?
**A.** 31.6 µM (active)

**Q.** For `N=C(N)c1ccc(OCCCCCOc2ccc(C(=N)N)cc2)cc1`, which Potency is on record?
**A.** inactive

**Q.** Which Potency does the source give for `Cc1ncc([N+](=O)[O-])n1CCO` here?
**A.** inactive

**Q.** For `C[C@]12C=CC(=O)C=C1CC[C@@H]1[C@@H]2C(=O)C[C@@]2(C)[C@H]1CC[C@]2(O)C(=O)CO`, which Potency is on record?
**A.** inactive

**Q.** With `Cc1ccnc2c1NC(=O)c1cccnc1N2C1CC1` as the compound, how does the Potency read?
**A.** inactive

**Q.** For `CC(=O)[C@H]1CC[C@H]2[C@@H]3CCC4=CC(=O)CC[C@]4(C)[C@H]3CC[C@]12C`, which Potency is on record?
**A.** inactive

**Q.** For `O=C(O)c1cc(=O)[nH]c(=O)[nH]1`, which Potency is on record?
**A.** inactive

**Q.** Which Potency does the source give for `NC(N)=NC(N)=NCCc1ccccc1` here?
**A.** inactive

**Q.** With `O=C(N[C@H](CO)[C@H](O)c1ccc([N+](=O)[O-])cc1)C(Cl)Cl` as the compound, how does the Potency read?
**A.** inactive

**Q.** With `CC1=NN(c2ccccc2)C(=O)C1` as the compound, how does the Potency read?
**A.** inactive

**Q.** For `Cc1cc(NS(=O)(=O)c2ccc(N)cc2)no1`, which Potency is on record?
**A.** inactive
